# HPGD block = HPGD (human) dehydrogenase inhibition | purified HPGD, NADH fluorescence kinetic, PGE2 substrate | Potency, µM, for inactives: top-dose activity change, negative = inhibition, hits mostly inhibitors | 150,000 tested, 4.3% active | AID 894; also: potency is read from the fitted curve at half-maximal effect
#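 20 nM HPGD preincubated 15 min at room temperature with compound in 50 mM Tris-HCl pH 8, 0.01% Tween 20. Started with 1 mM NAD+ and 30 uM prostaglandin E2; NADH fluorescence (360/450 nm) read 5 times over 30-s intervals, last minus first.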
# PNC inhibitor = inhibitors of perinucleolar compartment assembly. activity change (PNC), negative = inhibition, % at 10 µM. PC3M PTB-GFP, PNC prevalence imaging, 16 h; hits give low values. 140,000 tested, 3.1% active. AID 2417;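 active = readout at or below -70, meaning at least 70% loss of cells showing the perinucleolar compartment, a nuclear body marking cancer cells; inconclusive = readout between -30 and a set limit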;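 also: plate controls were DMSO wells for no effect and camptothecin positive control wells for full effect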
#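 Compounds are pinned in duplicate onto adhered PC3M cells stably expressing GFP-tagged PTB and incubated 16 h at 37 C. Cells are then fixed, nuclei stained with Hoechst, and PNC-positive cells counted.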
# ALDH1A1 block = blocks purified human ALDH1A1 activity; P00352; Purified ALDH1A1, NADH fluorescence, propionaldehyde substrate; Potency, µM (titrated, usually from 75.3 µM), for the others: at the highest dose activity, negative = inhibition, hits mostly inhibitors; 220,000 tested, 7.3% active; AID 1030;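 also: potency is read from the fitted curve at half-maximal effect; plate controls were no enzyme wells and a reference inhibitor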
# Target sequence (P00352 whole entry, looked up): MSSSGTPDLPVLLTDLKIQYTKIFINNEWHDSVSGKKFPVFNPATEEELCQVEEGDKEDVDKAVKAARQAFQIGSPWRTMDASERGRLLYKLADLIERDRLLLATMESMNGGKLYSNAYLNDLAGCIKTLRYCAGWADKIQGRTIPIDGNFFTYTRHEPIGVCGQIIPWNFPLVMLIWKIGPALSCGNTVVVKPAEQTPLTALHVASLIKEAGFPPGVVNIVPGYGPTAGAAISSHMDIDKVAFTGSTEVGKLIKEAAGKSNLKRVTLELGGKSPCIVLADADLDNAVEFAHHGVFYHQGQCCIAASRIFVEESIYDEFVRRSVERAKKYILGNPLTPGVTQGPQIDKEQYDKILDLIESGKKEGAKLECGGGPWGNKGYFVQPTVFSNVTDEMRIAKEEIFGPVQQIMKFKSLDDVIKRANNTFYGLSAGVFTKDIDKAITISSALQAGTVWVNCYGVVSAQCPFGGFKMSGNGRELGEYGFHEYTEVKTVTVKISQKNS
# The depositor's hits bear a star; u = inconclusive; x = no result given. Hits are enriched below; roughly 11% of the tested compounds scored in any of these assays. Unless noted, calls follow the shape of the dose curve; as a rule, active = well fitted inhibition curve with a large enough effect (not every such curve was filed as active); inconclusive = small, poorly fitted or top-dose-only effect, or another doubt; inactive = no such curve, though single readings can be large or run the other way. Unless noted, % is scaled to controls: 0 for no effect and ±100 for the full control effect.
SMILES,HPGD block,PNC inhibitor,ALDH1A1 block
CCn1c(C)cc(=S)c2ccccc21,-5%,-28,4µM*
Cn1c(N)c(C(=O)NCc2ccccc2Cl)sc1=S,-15%,45,u
CC(C)CNC(=O)c1ccc(COc2ccc(Cl)cc2Cl)o1,-21%,0,-16%
CC(C)NC(=O)Nc1cccs1,-15%,-100*,-2%
Cc1cc(Cl)c(S(=O)(=O)NCc2ccccc2)cc1OCC(N)=O,-4%,-113*,-5%
COCCNC(=O)CN(c1ccc(C)cc1)S(=O)(=O)c1ccc(SC)cc1,-12%,4,-47%
C#CCSc1nnc(-c2ccc(OC)cc2)o1,-27%,u,u
COCc1nc2ccccc2n1Cc1ccccc1C,x,x,-1%
Fc1ccc(CSc2ncnc3scc(-c4ccccc4)c23)cc1,-15%,26,-2%
CCCn1nc(NC(=O)c2cccs2)c2cc3ccccc3nc21,u,3,u
CCN(CC)S(=O)(=O)N1CCC(C(=O)NCCC2=CCCCC2)CC1,x,x,2.5µM*
Cc1ccc2c(c1)C(=O)C(=O)N2CC(=O)Nc1ccc(N2CCOCC2)cc1,x,x,8.9µM*
CC(C)Cn1c(N)c(C(=O)COC(=O)c2c(F)cccc2F)c(=O)n(C)c1=O,x,x,11µM*
O=C1C2C(C(=O)N1/N=C/c1cc([N+](=O)[O-])ccc1O)C1C=CC2C12CC2 (centres undefined),-22%,7,u
CC(=O)Oc1ccc(C(=O)[C@H]2[C@H]3C(=O)N(c4ccc5ccccc5c4)C(=O)[C@H]3[C@@H]3C=CC=NN32)cc1,-14%,55,4%
CC1CN(C(=O)COC(=O)c2ccc(N)c([N+](=O)[O-])c2)CC(C)O1 (centres undefined),28µM*,u,u
O=C(NCc1ccccc1)c1ccc(Cc2nc3ccccc3[nH]2)cc1,-4%,x,9%
CC1CN(C(=O)COC(=O)c2nn(-c3ccccc3)c(=O)c3ccccc23)CC(C)O1 (centres undefined),x,x,-4%
O=C(NCc1ccccc1)C1(c2ccccc2)CCN(S(=O)(=O)c2ccccc2)CC1,-13%,12,8.9µM*
O=C(NC1CCCC1)c1ccc(CNc2c(N3CCOCC3)c(=O)c2=O)cc1,7.9µM*,-8,5%
O=C(Nc1ccc(Cl)c(Cl)c1)Oc1ccc(NC(=O)c2ccco2)cc1,-13%,15,3%
CC1(C)Cc2nc3sc4c(=O)n(CC(=O)NCc5ccco5)cnc4c3cc2CO1,u,1,22µM*
Cc1o[nH]c(=O)c1CCC(N)C(=O)O (centres undefined),x,x,9%
Cc1sc2nc3c(C(=O)N4CCN(c5ccccn5)CC4)cccn3c(=O)c2c1C,u,u,-3%
CC(=O)C(C(C)=O)c1c(Cl)c(O)c(O)c2c(C(=O)c3ccccc3)coc12,3.2µM*,22,7%
SMILES,HPGD block,PNC inhibitor,ALDH1A1 block
CCOC(=O)C1=C(O)c2ccccc2C(=O)/C1=C\c1ccc(C)cc1,14µM*,u,7.9µM*
CCCCn1c(=O)c(CCC(=O)OCC(=O)NC(=O)NCCC(C)C)nc2ccccc21,x,x,-11%
CCOC(=O)N1CCN(c2cc(C)nc3nc(C)nn23)CC1,-9%,u,1%
CCS(=O)(=O)N1CCC(NC(=O)C2CCCCC2)CC1,x,-2,3%
CCOC(=O)c1sc(=S)n(-c2ccccc2)c1SC,-22%,84,-10%
COc1ccc(-c2[nH]ncc2CN(C)Cc2cccnc2)c(OC)c1,x,x,-11%
CC(=O)Oc1ccc(/C=N/NS(=O)(=O)c2ccccc2)cc1,x,x,5%
O=C(O)CCCC(=O)Nc1ccc(Cl)cc1,x,x,28µM*
CC(C)(C)C(=O)Nc1ncc(C(F)(F)F)cc1Cl,-3%,u,11%
Cc1ccc(OCc2ccc(C(=O)Nc3nc4ccccc4n3C)o2)c([N+](=O)[O-])c1,-7%,76,3%
O=c1ccsn1Cc1ccccc1,20µM*,-8,u
COC(=O)Nc1nc(C)c(C(=O)c2ccccc2)s1,-18%,u,-2%
Cc1ccc(S(=O)(=O)NNC(=S)Nc2c(Cl)cccc2Cl)cc1,x,x,-15%
COc1ccc(S(=O)(=O)Cc2ccc(C(=O)N3CCN(c4ccc(Cl)cc4)CC3)o2)cc1,-6%,-25,7%
O=[N+]([O-])c1cccc(CNCc2ccccc2)c1,x,x,-5%
CC(C)C[C@@H](CC(=O)N[C@H](CC(=O)N[C@@H]1CCNC[C@H]1C(=O)N[C@H](CC(=O)N[C@@H](CCC(=O)O)CC(=O)O)Cc1ccccc1)C(C)C)NC(=O)[C@@H]1CCCC[C@H]1N,0%,x,-20%
CN1CCC2(CC1)CCN(C(=O)c1ccncc1)CC2,1%,x,11%
COc1ccccc1NCc1ccc([N+](=O)[O-])s1,-10%,u,14µM*
CC1CC(=O)C(C2c3ccccc3CCN2C(=O)CCl)C(=O)C1 (centres undefined),-6%,-3,-7%
CC1=C(C(=O)N2CCOCC2)C(c2ccc(Cl)cc2)NC(=S)N1 (centres undefined),x,28,-15%
O=[N+]([O-])c1ccc2[nH]c(O)c(N=NC(=S)NCC3CCCO3)c2c1 (centres undefined),-8%,-28,0.79µM*
COc1ccccc1C1CN(c2ccc(F)cc2F)N=C1c1cccs1 (centres undefined),u,-94*,u
CCOc1ccc(N/C(=C(/C(Cl)=C(Cl)Cl)[N+](=O)[O-])n2cncn2)cc1,u,-26,u
O=C(CN1CC(=O)Oc2ccccc21)OCC(=O)c1ccc(F)cc1,x,x,20µM*
Cc1nn2c([nH]c(=O)c3ccccc32)c1C=O,16µM*,36,-1%
SMILES,HPGD block,PNC inhibitor,ALDH1A1 block
COC(=O)CC1C(=O)NCCN1C(=O)OC(C)(C)C (centres undefined),x,x,-1%
CC(C)Sc1ncc(S(=O)(=O)c2ccccc2)c(=O)[nH]1,x,x,7%
CCOC(=O)c1cc2sccc2n1CC(=O)N1CCc2ccccc21,1%,14,-2%
CCOc1ccc(/C=C/C(=O)Nc2ccc(OC)cc2[N+](=O)[O-])cc1,-12%,80,5%
Cc1ccc(CCNC(=O)Cn2cccc2)cc1,14µM*,22,-10%
CSc1nc2ccc(NC(=O)C3CC(=O)N(Cc4ccccc4)C3)cc2s1 (centres undefined),3%,-3,u
Cc1c(C(=O)NCCC2=CCCCC2)cccc1[N+](=O)[O-],-17%,33,u
O=C(NN=C1CCCCCC1)c1cn(-c2ccccc2)nc1-c1ccccc1,-4%,30,3.5µM*
CC(=O)c1ccc2c(c1)C1C=CCC1C(c1ccc(S(=O)(=O)N3CCOCC3)cc1)N2 (centres undefined),-9%,70,25µM*
CC(C)(C)C(=O)Nc1ccc(Sc2ccc([N+](=O)[O-])cc2)cc1,8.9µM*,-30,5%
CCOC(=O)C(CSCC(=O)c1ccc(Br)cc1)NC(=O)OC(C)(C)C (centres undefined),-18%,4,u
COc1ccc(CNCc2ccco2)cc1OCc1ccccc1,-11%,u,11µM*
CCCCCCCn1c(C)nnc1-c1cnn(C)c1N,x,x,1%

# High-throughput results deposited in PubChem by National Center for Advancing Translational Sciences (NCATS).
